This note sets out measurements from ChEMBL document CHEMBL1157539, “Thousands of chemical starting points for antimalarial lead identification” (Nature, 2010).

For this assay, the system named is Plasmodium falciparum. In words: GSK_TCMDC: Inhibition of Plasmodium falciparum 3D7 in whole red blood cells, using parasite LDH activity as an index of growth. Test compounds present at 2uM. Type of assay: functional.
As to `COc1ccc(CNC(=O)NC2CCN(c3ccnc(Nc4ccc(OC)cc4)n3)C2)cc1` (centres undefined), the Inhibition – broadly, the percentage by which the read-out fell short of the control – stood at 87%.

With `COc1cc(OC)c2c(C)cc(NCCCN3CCOCC3)nc2c1`, the Inhibition came to 99%.

The compound `CCCCCCN1CCN(Cc2cccc(NC(=O)c3cc4ccccc4s3)c2)CC1.O=C(O)C(F)(F)F` returned an Inhibition of 93%.

Compound `CC[C@H]1CN(Cc2cccc(O)c2)CC[C@H]1CCCc1ccnc2ccc(O)cc12` yielded an Inhibition of 100%.

For the compound `Nc1c2c(nc3ccc(NC(=O)c4ccccc4)cc13)CCCC2`, the Inhibition was 99%.

`Cc1ccc(-c2noc(COc3ccccc3C(=O)NC3CCCC3)n2)cc1` returned an Inhibition of 89%.

`O=C(Nc1cccc(-c2nc3ccccc3s2)c1)c1ccccc1[N+](=O)[O-]` returned an Inhibition of 85%.

`O=C(NC1CCN(Cc2ccccc2)CC1)c1ccc(-c2nc3cc(Cl)c(Cl)cc3[nH]2)s1` yielded an Inhibition of 100%.

For the compound `O=C(Nc1ccc(Cl)c(Cl)c1)N1CCC(NCc2cccc([N+](=O)[O-])c2)CC1.O=C(O)C(F)(F)F`, the Inhibition turned out to be 97%.

In turn, `O=C(NCCCCN1CCN(c2cccc3ccccc23)CC1)c1ccc(NC(=O)c2ccc(Cl)cc2)cc1` came in with an Inhibition of 100%.

The compound `CN1CCN(c2ccc(Nc3ncc(Cl)c(Nc4cccnc4C(N)=O)n3)cc2)CC1.Cl` gave an Inhibition of 95%.

As for `CCCCNCc1ccc(-c2nc(CN(C(=O)Nc3cc([N+](=O)[O-])ccc3F)C3Cc4ccccc4C3)cs2)cc1.O=C(O)C(F)(F)F`, the Inhibition came out at 87%.

On to `CCCC(C)N(Cc1ccc(C(C)(C)C)cc1)C(=O)c1ccc(OC)cc1` (centres undefined), for which the Inhibition is given as 100%.

As to `CO/C(=C/C=C/c1cc2cc(Cl)c(Cl)cc2[nH]1)C(=O)NC1CC(C)(C)N(C)C(C)(C)C1`, the Inhibition turned out to be 99%.
